Test results taken from PubChem BioAssay AID1159580 (chemical genetic matrix, 2015).
Where “and” joins values, the source holds several entries; their conditions need not be identical. Equal values may be shown once. In all, about 5,500 compounds went through this assay and about 2,000 (36%) were called active. Not shown: some 18% with an inconclusive outcome. Rule as the data show it: active = normalized growth mostly below about 0.91 (no sharp cut-off); inconclusive = no clear call, values can overlap the other calls; inactive = mostly above about 0.92. The list shows a part of the results.

Assay: chemical genetic growth profiling, strain panel (AID 1159580);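 also: tested at 20 µM; growth read once vehicle control cultures reached saturation at 30 °C; 1 = growth at the plate median or of vehicle wells; lower values mean less growth of the strain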
Conditions: S. cerevisiae deletion strains, growth OD

Measured: normalized growth

COc1ccc(OC)c(C(O)C(C)N)c1 (stereo not given)
inactive: locus YAL013W, strain DEP1, hits give low values 1.02 and 1.01 | locus YAL021C, strain ccr4, hits give low values 1 | locus YAL026C, strain drs2, hits give low values 0.993 | locus YAL030W, strain snc1, hits give low values 0.998 | locus YAL040C, strain CLN3, hits give low values 0.977 | locus YBL061C, strain skt5, hits give low values 0.996 | locus YBR009C, strain hhf1, hits give low values 1.01 | locus YBR021W, strain FUR4, hits give low values 1.01 | locus YBR023C, strain chs3, hits give low values 0.998 | locus YBR171W, strain sec66, hits give low values 0.991 | locus YBR229C, strain ROT2, hits give low values 1.02 | locus YBR231C, strain swc5, hits give low values 0.977 | locus YBR279W, strain paf1, hits give low values 1 | locus YCL011C, strain gbp2, hits give low values 1.01 | locus YCL016C, strain dcc1, hits give low values 1.01 | locus YCL029C, strain bik1, hits give low values 0.99 | locus YCL061C, strain MRC1 (second series), hits give low values 1.02 | locus YCL061C, strain MRC1, hits give low values 0.99 | locus YCL069W, strain vba3, hits give low values 1 | locus YCR088W, strain abp1, hits give low values 0.998 | locus YDL005C, strain med2, hits give low values 0.994 | locus YDL035C, strain GPR1, hits give low values 1.01 | locus YDL040C, strain nat1, hits give low values 0.996 | locus YDL074C, strain BRE1, hits give low values 1.05 | locus YDL101C, strain DUN1, hits give low values 1.03 | locus YDL134C, strain PPH21, hits give low values 1.03 | locus YDL185W, strain tfp1, hits give low values 0.988 | locus YDL192W, strain arf1, hits give low values 0.99 | locus YDR001C, strain nth1, hits give low values 0.99 | locus YDR069C, strain doa4, hits give low values 0.999 | locus YDR101C, strain arx1, hits give low values 0.981 | locus YDR137W, strain rgp1, hits give low values 1.03 | locus YDR150W, strain NUM1, hits give low values 1.02 | locus YDR159W, strain sac3, hits give low values 1.01 | locus YDR162C, strain NBP2, hits give low values 1.05 | locus YDR195W, strain ref2 0.948 | locus YDR297W, strain sur2, hits give low values 0.998 | locus YDR318W, strain mcm21, hits give low values 0.977 | locus YDR334W, strain swr1, hits give low values 0.993 | locus YDR335W, strain msn5, hits give low values 0.997 | locus YDR363W, strain ESC2, hits give low values 1.03 | locus YDR388W, hits give low values 0.977 | locus YDR392W, strain spt3, hits give low values 1.01 | locus YDR502C, strain sam2, hits give low values 1 | locus YEL003W, strain gim4, hits give low values 1 | locus YEL037C, strain rad23, hits give low values 0.991 | locus YEL061C, strain CIN8 (second series), hits give low values 0.983 | locus YEL061C, strain CIN8, hits give low values 1.01 | locus YER002W, strain NOP16, hits give low values 0.993 | locus YER015W, strain faa2, hits give low values 0.99 | locus YER016W, strain bim1, hits give low values 0.998 | locus YER110C, hits give low values 0.981 | locus YER111C, strain swi4, hits give low values 1 | locus YER155C, strain BEM2 (second series), hits give low values 0.988 | locus YER155C, strain BEM2, hits give low values 1.01 | locus YER167W, strain BCK2, hits give low values 1.01 | locus YFR010W, strain ubp6, hits give low values 0.99 | locus YGL078C, strain dbp3, hits give low values 0.997 | locus YGL086W, strain mad1, hits give low values 0.983 | locus YGL167C, strain pmr1, hits give low values 0.998 | locus YGL173C, strain kem1, hits give low values 0.991 | locus YGL227W, strain vid30, hits give low values 0.991 | locus YGL240W, strain doc1, hits give low values 0.981 | locus YGL248W, strain PDE1, hits give low values 1.03 | locus YGL253W, strain hxk2, hits give low values 0.998 | locus YGR078C, strain PAC10, hits give low values 1.04 | locus YGR135W, strain pre9, hits give low values 1.03 | locus YGR229C, strain SMI1, hits give low values 1.03 | locus YGR252W, strain gcn5, hits give low values 0.947 | locus YHR013C, strain ard1, hits give low values 0.99 | locus YHR027C, strain rpn1, hits give low values 1 | locus YHR030C, strain SLT2, hits give low values 1 and 1.03 | locus YHR079C, strain IRE1 (second series), hits give low values 0.988 | locus YHR079C, strain IRE1, hits give low values 1.05 | locus YHR094C, strain hxt1, hits give low values 0.99 | locus YHR129C, strain ARP1, hits give low values 1.01 | locus YHR142W, strain chs7, hits give low values 1.01 | locus YHR200W, strain rpn10, hits give low values 0.993 | locus YIL066C, strain RNR3, hits give low values 1.01 | locus YIL073C, strain SPO22, hits give low values 1 | locus YIL125W, strain kgd1, hits give low values 0.995 | locus YIR030C, strain dcg1, hits give low values 0.988 | locus YJL092W, strain hpr5, hits give low values 0.997 | locus YJL095W, strain BCK1 (second series), hits give low values 0.997 | locus YJL095W, strain BCK1, hits give low values 1.04 and 1.03 | locus YJL115W, strain asf1, hits give low values 0.99 | locus YJL129C, strain trk1, hits give low values 0.997 | locus YJL134W, strain LCB3, hits give low values 1.01 | locus YJL154C, strain vps35, hits give low values 0.998 | locus YJL164C, strain tpk1, hits give low values 1.01 | locus YJL166W, strain qcr8, hits give low values 0.974 | locus YJL168C, strain set2, hits give low values 0.989 | locus YJL187C, strain SWE1 (second series), hits give low values 1.02 | locus YJL187C, strain SWE1, hits give low values 1 | locus YJR043C, strain POL32, hits give low values 0.977
